Structures can show the parent of a compound that is named as a salt.
Assays:
Details in all cases: 10 µM; exposure time 6 h
[1] = tested on: Danio rerio larvae (5 dpf); test: difference in excitability vs DMSO (percentage points); higher = more excitable than DMSO
How it was run: (§1)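 Wild-type 5 dpf zebrafish larvae in 96-well plates were given 100 µL egg water containing library compound at 10 µM final for 6 h. After 3 h of exposure, plates at 28.5 ℃ were photographed every 6 s during a 3-h programme of moving lines and 100 ms, 400Hz tones. Z-LaP Tracker (a DeepLabCut model) quantified each behaviour, averaged over 48 larvae per compound. Values are the compound mean minus the DMSO-vehicle control, in percentage points.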

[2] = tested on: Danio rerio larvae (5 dpf); test: difference in startle response vs DMSO (percentage points); higher = stronger startle than DMSO
How it was run: as §1

[3] = tested on: Danio rerio larvae (5 dpf); test: difference in activity during first hour vs DMSO (percentage points); higher = more activity than DMSO
How it was run: as §1

[4] = tested on: Danio rerio larvae (5 dpf); test: difference in habituation to acoustic stimuli vs DMSO (percentage points); higher = more habituation than DMSO
How it was run: as §1

[5] = tested on: Danio rerio larvae (5 dpf); test: difference in combined optomotor response to red, green and blue moving lines vs DMSO (percentage points); higher = stronger optomotor response than DMSO
How it was run: as §1

| SMILES | difference in excitability [1] | difference in startle response [2] | difference in activity during first hour [3] | difference in habituation to acoustic stimuli [4] | difference [5] |
| --- | --- | --- | --- | --- | --- |
| Cc1cc(Nc2ncc(Cl)c(Nc3ccccc3S(=O)(=O)C(C)C)n2)c(OC(C)C)cc1C1CCNCC1 [Ceritinib] | 23.6 | -3.09 | -7.86 | -6.25 | -1.6 |
| Cc1c(-c2ccccc2)oc2c(C(=O)OCCN3CCCCC3)cccc2c1=O [Flavoxate (hydrochloride)] | 8.74 | 1.49 | 13.3 | -3.99 | 8.27 |
| C=C1[C@H](CO)[C@@H](O)C[C@@H]1n1cnc2c(=O)[nH]c(N)nc21 [Entecavir (hydrate)] | -1.86 | 2.04 | -1.96 | 5.32 | 0.96 |
| COC1=CC(=O)C[C@@H](C)[C@]12Oc1c(Cl)c(OC)cc(OC)c1C2=O [Griseofulvin] | 3.76 | 5.64 | 19.9 | 2.87 | 8.4 |
| Clc1ccc(COC(Cn2ccnc2)c2ccc(Cl)cc2Cl)c(Cl)c1 (stereo not given) [Miconazole (nitrate)] | 9.53 | -10.9 | -23.5 | -11.4 | -18.4 |
| C#C[C@]1(O)CC[C@H]2[C@@H]3CCC4=CC(=O)CC[C@@H]4[C@H]3CC[C@@]21C [Norethindrone] | 4.84 | -3.95 | -0.842 | 2.6 | 11.2 |
| CCC(=O)O[C@]1(C(=O)CCl)[C@@H](C)C[C@H]2[C@@H]3C[C@H](F)C4=CC(=O)C=C[C@]4(C)[C@@]3(F)[C@@H](O)C[C@@]21C [Halobetasol Propionate] | 12.1 | 1.54 | 3.96 | -4.09 | 3.99 |
| CN(C)CCOC(c1ccccc1)c1ccccc1 [Diphenhydramine (hydrochloride)] | -0.341 | 0.108 | -10.6 | -3.37 | 3.89 |
| Cc1[nH]c(=O)c(C#N)cc1-c1ccncc1 [Milrinone] | -4.22 | -1.03 | 2.14 | 0.444 | 8.34 |
| C[N+](C)(C)C[C@H](O)CC(=O)[O-] [L-Carnitine] | -2.51 | -2.46 | 8.51 | 4 | 3.58 |
| COC(=O)N[C@H](C(=O)N[C@@H](Cc1ccccc1)[C@@H](O)CN(Cc1ccc(-c2ccccn2)cc1)NC(=O)[C@@H](NC(=O)OC)C(C)(C)C)C(C)(C)C [Atazanavir] | -0.672 | -1.55 | -1.56 | -0.953 | 2.7 |
| CC(=O)OCC(=O)[C@@]12OC(C)(C)O[C@@H]1C[C@H]1[C@@H]3C[C@H](F)C4=CC(=O)C=C[C@]4(C)[C@@]3(F)[C@@H](O)C[C@@]12C [Fluocinonide] | 0.338 | 2.99 | -1.35 | -2.83 | 0.257 |
| C[C@@H]1CCN(C(=O)CC#N)C[C@@H]1N(C)c1ncnc2[nH]ccc12 | -2.24 | -4.49 | -6.58 | -6.59 | 6.98 |
| CC(C)(O/N=C(\C(=O)N[C@@H]1C(=O)N2C(C(=O)[O-])=C(C[n+]3ccccc3)CS[C@H]12)c1csc(N)n1)C(=O)O [Ceftazidime (hydrate)] | -0.0444 | 0.0878 | 3.86 | 0.293 | 4.55 |
| CC(C)OC(=O)CCC/C=C\C[C@@H]1[C@@H](/C=C/C(F)(F)COc2ccccc2)[C@H](O)C[C@@H]1O [Tafluprost] | 10.1 | -0.187 | -16 | 12.5 | -4.17 |
| C[C@]12CC[C@@H]3c4ccc(O)cc4CC[C@H]3[C@@H]1CC[C@@H]2O [17β-Estradiol] | 14.6 | -4.36 | -22.1 | -4.38 | -11.6 |
| CC(C)NCC(O)c1ccc(O)c(O)c1 (stereo not given) [Isoproterenol (hydrochloride)] | -11.9 | -6.4 | 45.9 | 1.72 | 6.58 |
| O=C(O)Cc1ccccc1Nc1c(Cl)cccc1Cl [Diclofenac (sodium salt)] | 17.2 | -1.39 | 2.16 | -5.15 | 2.67 |
| CC1=C(/C=C/C(C)=C\C=C\C(C)=C\C(=O)O)C(C)(C)CCC1 [9-cis-Retinoic Acid] | 5.5 | -1.66 | 5.1 | 10.2 | 2.9 |
| CCCSc1ccc2[nH]c(NC(=O)OC)nc2c1 [Albendazole] | 17.3 | 4.02 | 4.4 | 0.0113 | 3 |
| CCN1C(=O)NC(c2ccccc2)C1=O (stereo not given) [Ethotoin] | -4.35 | 11.7 | -2.99 | 0.909 | -3.6 |
| CCN(CC)CC(=O)Nc1c(C)cccc1C [Lidocaine] | 4.55 | -4.05 | 10.3 | -4.04 | 1.72 |
| CC(=O)N[C@H]1[C@H]([C@H](O)[C@H](O)CO)OC(C(=O)O)=C[C@@H]1NC(=N)N [Zanamivir] | 1.36 | -2.53 | -16.7 | 1.69 | -6.11 |
| CC(C(=O)O)c1cccc(Oc2ccccc2)c1 (stereo not given) [Fenoprofen (calcium salt hydrate)] | 5.22 | 0.479 | -0.54 | -2.86 | -2.31 |
| CCN1CCN(C(=O)N[C@@H](C(=O)N[C@@H]2C(=O)N3[C@@H]2SC(C)(C)[C@@H]3C(=O)O)c2ccccc2)C(=O)C1=O [Piperacillin (sodium salt)] | 2.92 | 2.6 | 14.2 | -3.02 | 5.57 |

| SMILES | difference in excitability [1] | difference in startle response [2] | difference in activity during first hour [3] | difference in habituation to acoustic stimuli [4] | difference [5] |
| --- | --- | --- | --- | --- | --- |
| CNNCc1ccc(C(=O)NC(C)C)cc1 [Procarbazine (hydrochloride)] | 0.724 | -0.558 | 6.39 | -5.35 | 4.87 |
| CC(O)(P(=O)(O)O)P(=O)(O)O [Etidronate (sodium salt)] | 5.12 | 2.23 | 11.4 | -1.7 | 4.9 |
| COCC1=C(C(=O)O)N2C(=O)[C@@H](NC(=O)/C(=N\OC)c3csc(N)n3)[C@H]2SC1 [Cefpodoxime] | 0.712 | 1.11 | -0.401 | -0.554 | 7.24 |
| COc1c(N2CCNC(C)C2)c(F)cc2c(=O)c(C(=O)O)cn(C3CC3)c12 (stereo not given) [Gatifloxacin] | 15 | -3.53 | -1.17 | 2.86 | 2.83 |
| CN(C)CC/C=C1/c2ccccc2COc2ccc(CC(=O)O)cc21 [Olopatadine (hydrochloride)] | 2.11 | -1.34 | -6.94 | 3.84 | 2.97 |
| CCCCNC(=O)NS(=O)(=O)c1ccc(C)cc1 [Tolbutamide] | 1.04 | -0.31 | 15.1 | 0.867 | 0.664 |
| O=C1CCCC(=O)C1C(=O)c1ccc(C(F)(F)F)cc1[N+](=O)[O-] [Nitisinone] | -4.15 | -6.23 | 19.7 | -0.151 | 0.618 |
| Nc1cccc2c1CN(C1CCC(=O)NC1=O)C2=O (stereo not given) [Lenalidomide] | -0.5 | 7.32 | 0.485 | -0.169 | 5.58 |
| CC(=O)O[C@H]1CC[C@@]2(C)C(=CC[C@@H]3[C@@H]2CC[C@]2(C)C(c4cccnc4)=CC[C@@H]32)C1 [Abiraterone Acetate] | 9.1 | -1.78 | -2.76 | -1.15 | 2.44 |
| CCN(CCO)CCCC(C)Nc1ccnc2cc(Cl)ccc12 (stereo not given) [Hydroxychloroquine (sulfate)] | 10.2 | 0.589 | -2.91 | 4.81 | -3.68 |
| CC[N+](C)(C)c1cccc(O)c1 [Edrophonium (chloride)] | -0.775 | -0.613 | 5.67 | 7.33 | 3.51 |
| C[N+]1(C)CCC(OC(=O)C(O)(c2ccccc2)C2CCCC2)C1 (stereo not given) [Glycopyrrolate] | -0.597 | -8.53 | 7.84 | -7.11 | -2.89 |
| C[C@]12CC[C@@H]3c4ccc(OS(=O)(=O)O)cc4CC[C@H]3[C@@H]1CCC2=O [Estropipate] | 1.84 | -3.42 | -3.25 | -2.86 | -4.79 |
| COC[C@H]1C[C@@H](c2nc(-c3ccc4c(c3)COc3cc5c(ccc6nc([C@@H]7CC[C@H](C)N7C(=O)[C@@H](NC(=O)OC)C(C)C)[nH]c65)cc3-4)c[nH]2)N(C(=O)[C@H](NC(=O)OC)c2ccccc2)C1 [Velpatasvir] | 10.1 | 2.08 | 2 | -1.59 | 0.589 |
| Nc1cc(Cl)c(N=C2NCCN2)c(Cl)c1 [Apraclonidine (hydrochloride)] | 8.82 | 7.97 | -13.7 | -0.961 | -2.54 |
| CNC1(C)C2CCC(C2)C1(C)C (stereo not given) [Mecamylamine (hydrochloride)] | 3.59 | -1.88 | -1.28 | -4.36 | 11.1 |
| CC1Cc2ccccc2N1NC(=O)c1ccc(Cl)c(S(N)(=O)=O)c1 (stereo not given) [Indapamide] | 4.58 | 1.23 | 7.09 | -1.64 | 1.06 |
| CC(=O)O[C@H]1Cc2ccccc2N(C(N)=O)c2ccccc21 [Eslicarbazepine Acetate] | -1.41 | -0.316 | -0.636 | -4.75 | -2.32 |
| Cn1cnc2c(F)c(Nc3ccc(Br)cc3F)c(C(=O)NOCCO)cc21 [Binimetinib] | -0.212 | -0.502 | 15.3 | -0.78 | 7.07 |
| N[C@H](C(=O)O)[C@H](O)c1ccc(O)c(O)c1 [Droxidopa] | 0.975 | 0.64 | 3.89 | 5.02 | 2.12 |
| CC1=Nc2ccc(Cl)cc2S(=O)(=O)N1 [Diazoxide] | -4.99 | 1.05 | 4.03 | -3.84 | 5.23 |
| C[C@](N)(Cc1ccc(O)cc1)C(=O)O [Metyrosine] | 0.523 | 8.55 | -8.67 | 12.3 | -4.59 |
| C=CC(=O)N1CCC[C@@H](n2nc(-c3ccc(Oc4ccccc4)cc3)c3c(N)ncnc32)C1 [Ibrutinib] | 14.1 | 0.877 | -6.73 | -6.76 | 9.38 |
| Cc1ccc(Nc2nccc(N(C)c3ccc4c(C)n(C)nc4c3)n2)cc1S(N)(=O)=O [Pazopanib] | 3.47 | -4.32 | -7.88 | 0.185 | 1.79 |

Reference: the supplement of paper PMC10515830
